Test results taken from PubChem BioAssay (NCI).
Compounds without any hit were thinned out: in the full panel of roughly 83,000, 20% have a hit.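 Step 1: grow cells in 96-well plates. Step 2: add test compound at a single concentration. Step 3: incubate 48 h. Step 4: record percent growth.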 Unmarked numbers belong to inactive results. Active and inactive are the calls of the source. The calls were made as follows: active = growth percent below 10; inactive = the rest.

Test system: SK-MEL-5 melanoma
Assay: NCI-60 one-dose screen, 48 h (100 = growth as untreated, 0 = no growth, -100 = all killed)
Settings: 10 µM

Structure (SMILES) | growth
CC(=O)OCC1CCCO1 (stereo unspecified) | 101%
N#CCCc1ccc(O)cc1 | 105%
Nc1ccc(N=Nc2ccc(S(=O)(=O)O)cc2)c2ccccc12 | 94.4%
O=C1OC(=O)C2C1C1(Cl)C(Cl)=C(Cl)C2(Cl)C2C(=O)OC(=O)C21 (stereo unspecified) | 103%
O=c1[nH]nc(SC2CCCCC2)c(=O)[nH]1 | 112%
Cc1cc(C(O)(c2ccc(Nc3ccccc3)cc2)c2ccc(Nc3ccc(S(=O)(=O)O)cc3)cc2)ccc1N (stereo unspecified) | -90.4% (active)
CCCNC(=O)c1ccc(S(N)(=O)=O)cc1 | 101%
CN(C)c1ccc2oc(=O)c3ccccc3c2c1 | 94.9%
Cc1ccc(CCCC(=O)O)c(C)c1 | 102%
Oc1ccccc1-c1nnco1 | 102%
COc1ccc(C(O)c2ccccc2)cc1 (stereo unspecified) | 99.3%
FC(F)(F)c1ccc2c(c1)N(CCCN1CCN(C3CC3)CC1)c1ccccc1S2 | 81%
CC(=O)NCc1cc(C)c(C)cc1C | 104%
CCC(C)(O)c1ccc(C)cc1 (stereo unspecified) | 98.5%
CC(C)(N)COS(=O)(=O)O | 102%
Cc1cc(C)cc(NCCC#N)c1 | 107%
O=C(O)CSCSCC(=O)O | 103%
O/N=C/c1ccc(O)cc1O | 104%
CCO/C=C1\SC(=S)N(c2cccc(C)c2)C1=O | 102%

Structure (SMILES) | growth
Cc1cc2ccccc2c(O)c1C#N | 104%
O=C(O)/C=C/C(=O)NCc1ccccc1 | 101%
Cc1cc2nc(CO)[nH]c2cc1C | 112%
C=CCNc1ccccc1 | 102%
NC(=O)NC(=O)c1ccc(Cl)cc1 | 107%
CCOc1ccc(I)cc1 | 118%
CC(C)C(C#N)(C(C)C)C(C)C | 101%
CCCCOC(OCCCC)c1ccccc1 | 103%
NC(=O)c1ccc(N=C(N)N=C(N)N)cc1 | 93.6%
CCOc1ccccc1/C=N/Nc1nc2ccccc2o1 | 97.7%
CO[C@H]1C[C@@H]2CC[C@@H](C)[C@@](O)(O2)C(=O)C(=O)N2CCCC[C@H]2C(=O)O[C@H]([C@H](C)C[C@@H]2CC[C@@H](O)[C@H](OC)C2)CC(=O)[C@H](C)C=C(C)[C@@H](O)[C@@H](OC)C(=O)[C@H](C)C[C@H](C)/C=C/C=C/C=C1C | 24.8%
O=C(NCCNC(=O)c1ccc(Cl)cc1Cl)c1ccc(Cl)cc1Cl | 98.5%
COC(=O)/C=C/C(=O)NC(N)=O | 104%
Cc1ccc(O)c(C(=O)c2ccccc2)c1 | 105%
CN(C)c1ccc(C(c2ccc(O)cc2)c2ccc(N(C)C)cc2)cc1 | 90.5%
Nc1ccc(N)c([N+](=O)[O-])c1 | 95.2%
CCOC(=O)c1[nH]c(C)c(C(C)=O)c1C | 93.4%
CC(C)C1CCCCC1O (stereo unspecified) | 103%

Test system: UACC-62 melanoma
Assay: as above
Settings: 10 µM unless noted

Structure (SMILES) | growth
CC(=O)OCC1CCCO1 (stereo unspecified) | 99.8%
N#CCCc1ccc(O)cc1 | 102%
Nc1ccc(N=Nc2ccc(S(=O)(=O)O)cc2)c2ccccc12 | 90.7%
O=C1OC(=O)C2C1C1(Cl)C(Cl)=C(Cl)C2(Cl)C2C(=O)OC(=O)C21 (stereo unspecified) | 102%
CCCCCCCCO | 108%
Cc1cc(C(O)(c2ccc(Nc3ccccc3)cc2)c2ccc(Nc3ccc(S(=O)(=O)O)cc3)cc2)ccc1N (stereo unspecified) | -22.7% (active)
CCCNC(=O)c1ccc(S(N)(=O)=O)cc1 | 109%
Cc1ccc(CCCC(=O)O)c(C)c1 | 102%
Oc1ccccc1-c1nnco1 | 89.9%
COc1ccc(C(O)c2ccccc2)cc1 (stereo unspecified) | 95.3%
FC(F)(F)c1ccc2c(c1)N(CCCN1CCN(C3CC3)CC1)c1ccccc1S2 | 54%
CC(=O)NCc1cc(C)c(C)cc1C | 109%
CCC(C)(O)c1ccc(C)cc1 (stereo unspecified) | 102%
CC(C)(N)COS(=O)(=O)O | 102%
Cc1cc(C)cc(NCCC#N)c1 | 105%
O=C(O)CSCSCC(=O)O | 100%
O/N=C/c1ccc(O)cc1O | 96.5%

Structure (SMILES) | growth
CCO/C=C1\SC(=S)N(c2cccc(C)c2)C1=O | 105%
O=C(O)/C=C/C(=O)NCc1ccccc1 | 118%
Cc1cc2nc(CO)[nH]c2cc1C | 99.7%
C=CCNc1ccccc1 | 89.9%
CCOc1ccc(I)cc1 | 95.2%
CC(C)C(C#N)(C(C)C)C(C)C | 102%
CCCCOC(OCCCC)c1ccccc1 | 97.2%
NC(=O)c1ccc(N=C(N)N=C(N)N)cc1 | 105%
CCOc1ccccc1/C=N/Nc1nc2ccccc2o1 | 82.6%
CO[C@H]1C[C@@H]2CC[C@@H](C)[C@@](O)(O2)C(=O)C(=O)N2CCCC[C@H]2C(=O)O[C@H]([C@H](C)C[C@@H]2CC[C@@H](O)[C@H](OC)C2)CC(=O)[C@H](C)C=C(C)[C@@H](O)[C@@H](OC)C(=O)[C@H](C)C[C@H](C)/C=C/C=C/C=C1C | 43.8%
O=C(NCCNC(=O)c1ccc(Cl)cc1Cl)c1ccc(Cl)cc1Cl | 91.1%
COC(=O)/C=C/C(=O)NC(N)=O | 101%
Cc1ccc(O)c(C(=O)c2ccccc2)c1 | 96.6%
CN(C)c1ccc(C(c2ccc(O)cc2)c2ccc(N(C)C)cc2)cc1 | 79.8%
Nc1ccc(N)c([N+](=O)[O-])c1 | 98.5%
CCOC(=O)c1[nH]c(C)c(C(C)=O)c1C | 100%
CC(C)C1CCCCC1O (stereo unspecified) | 102%
